NALP1 yeast inh – inhibitors of NALP1 inflammasome in yeast; S. cerevisiae NALP1/ASC/caspase-1 growth, X-gal OD620, 72 h; inhibition, % at 10 µM; 280,000 tested, 0.61% active; AID 2071; in the data active means inhibition mostly above about 24%, no sharp cut-off; inactive means mostly below about 32%
NLRP3 yeast inh – inhibitors of NALP3 inflammasome in yeast; Yeast reconstituted NLRP3/ASC/caspase-1, beta-gal luminescence, 24 h; inhibition, % at 10 µM; 330,000 tested, 0.39% active;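 active means inhibition of 50% or more; inactive means inhibition below 50%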;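 further: plate controls were induced DMSO wells for no effect and uninduced yeast grown without galactose for full effect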
tim10-1 inh – tim10-1 yeast growth inhibition; inhibition, % at 20 µM; S. cerevisiae tim10-1 ts strain growth, BacTiter-Glo, 24 h; 330,000 tested, 2.2% active; AID 463190;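 active means inhibition of at least 40%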;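 further: mutant grown at 25 °C; 0% = DMSO wells with yeast and 100% = wells holding no yeast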
TIM10 inh – growth inhibitors of TIM10 yeast strain; 330,000 tested, 1.4% active; inhibition, % at 10 µM; S. cerevisiae TIM10 strain growth, BacTiter-Glo luminescence, 24 h;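 active means inhibition of 40% or more at the single tested concentration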;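 further: wild-type TIM10 isogenic control strain grown at permissive 25 °C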
tim23-1 inh – tim23-1 yeast growth inhibition; S. cerevisiae tim23-1 growth, BacTiter-Glo luminescence, 24 h; inhibition, % at 20 µM; 330,000 tested, 1.3% active;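 active means growth inhibition of the mutant yeast at or above 50%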;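 further: temperature-sensitive mutant grown at 25 °C; plate controls were DMSO-treated mutant yeast for no effect and medium wells lacking yeast for full effect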
NALP3 confirm – NALP3 inhibition confirmation in yeast; shares compounds with NLRP3 yeast inh; yeast expressing human NALP3, luminescence; inhibition, % at 10 µM; 1,300 tested, 81% active; AID 435006; in the data active means inhibition above about 48%
Casp1 ASC ctr – caspase-1-ASC yeast counter-screen hit; shares compounds with NLRP3 yeast inh; yeast expressing Caspase-1-ASC, luminescence counter screen; inhibition, % at 10 µM; 1,000 tested, 66% active; AID 488784
NALP3 retest – retest-confirmed inhibitor of NALP3 in yeast | shares compounds with NLRP3 yeast inh | yeast expressing human NALP3, luminescence read-out | inhibition, % at 10 µM | 1,000 tested, 53% active
The depositor's hits bear a star; / = no result shown. Rows were chosen to be rich in hits. Some 4.1% of all compounds tested hit in one or more screens of this group. Unless noted, no stated cut-off is given here; in the data, active means inhibition above about 50%; inactive means the rest.

SMILES	NALP1 yeast inh	NLRP3 yeast inh	tim10-1 inh	TIM10 inh	tim23-1 inh	NALP3 confirm	Casp1 ASC ctr	NALP3 retest
CN(c1ccc(C(=O)Nc2ccc3c(c2)OCO3)cc1)S(C)(=O)=O	/	12	8	-9	20	/	/	/
O=C1/C(=C/c2cccnc2)SC(=S)N1CCc1ccccc1	-1	50*	9	-25	23	14	/	/
COc1ccc(C(=O)CCNc2ccc(F)cc2)cc1	/	57*	-29	-30	-4	31	/	/
C/C(=N\NC(=S)NCCc1ccccc1)c1ccc(Cl)cc1Cl	-10	58*	22	31	34	39	77*	58*
CCOC(=O)N1CCN(Cc2nc3cc([N+](=O)[O-])ccc3n2C)CC1	-7	11	27	-4	17	/	/	/
O=C(Nc1ccc(-c2nc3cccnc3s2)cc1)c1ccco1	/	51*	-52	-15	32	72*	46	48
O=C(Cc1cccc(Cl)c1)Nc1ccc(Br)cc1	2	54*	1	6	22	39	57*	48
Brc1ccc(-c2csc(NC3=NCCCCC3)n2)cc1	30	58*	7	17	24	55*	50	41
COc1ccc(-c2nc(CS(=O)CC(=O)NC3CCCc4ccccc43)c(C)o2)cc1OC (stereo not given)	-17	10	15	15	16	/	/	/
O=C(COC(=O)c1ccc(O)cc1O)NC12CC3CC(CC(C3)C1)C2	/	11	11	19	38	/	/	/
Cc1ccc(-c2c[nH]c(=S)n2-c2ccccc2F)cc1	-8	55*	26	16	5	38	/	/
CSc1nc2ccc(S(=O)(=O)N3CCCCC3)cc2s1	14	63*	-7	-5	9	82*	48	26
Cc1onc(-c2ccccc2Cl)c1C(=O)N1C=CC(C(F)(F)F)=NCC1	58*	50*	7	13	21	66*	45	53*
O=[N+]([O-])c1cc(S(=O)(=O)N2CCCC2)ccc1SCCO	33	6	15	16	3	/	/	/
Cc1ccc(C(=O)NC(=S)NNC(=O)c2ccccc2O)cc1	8	53*	6	24	14	56*	35	17
Cc1ccc(-c2c[nH]c(=S)n2-c2ccccc2)cc1	10	61*	19	26	4	36	39	29
CC1(C)[C@@H](O)CC[C@]2(C)C3C(O)C=C4[C@H]5C[C@@](C)(C(=O)O)CC[C@]5(C)CC[C@]4(C)[C@]3(C)CC[C@@H]12 (stereo not given in full)	/	60*	10	8	8	70*	/	/
CS/C(N)=N/N=C/c1cc(C)ccc1O	19	26	-22	25	39	/	/	/
COC(=O)CCNC(=O)c1nn(Cc2ccccc2)c(=O)c2ccccc12	6	11	-7	-5	-1	/	/	/
Cc1nnsc1C(=O)N1CCCC(Nc2ccc(F)c(F)c2)C1 (stereo not given)	6	4	-5	-7	-5	/	/	/
COc1ccc(C(=O)NNC(=S)NC(=O)c2ccc(F)cc2)cc1Br	/	62*	4	32	30	71*	60*	60*
C/C(=C\c1ccccc1)C1Nc2cccc3cccc(c23)N1	/	14	24	0	25	/	/	/
COc1cccc(C(c2c(C)[nH]n(-c3ccccc3)c2=O)c2c(C)[nH]n(-c3ccccc3)c2=O)c1O	/	4	25	33	41	/	/	/
Cn1c(NC2CCCCC2)cc(=O)n(C)c1=O	9	10	4	-11	2	/	/	/
O=S(=O)(c1ccsc1)N1CC=C(c2ccccc2)CC1	9	58*	12	4	12	61*	48	29
O=C(c1cn(-c2ccccc2)nc1-c1ccc(Cl)cc1)N1CCOCC1	20	10	35	31	46	/	/	/
O=C(COc1ccc(Cl)cc1Cl)NN1C(=O)C2C3C=CC(C3)C2C1=O (stereo not given)	/	6	15	17	11	/	/	/
CCN1CCN(C(=S)Nc2cccc(Cl)c2)CC1	-7	-4	8	8	6	/	/	/
CC(NC(=O)c1cc(S(=O)(=O)N2CCOCC2)ccc1N1CCCC1)c1ccc(Cl)c(Cl)c1 (stereo not given)	/	24	-8	0	-9	/	/	/

Bioassay records deposited in PubChem BioAssay by Sanford-Burnham Center for Chemical Genomics.
